Data reported in PubChem BioAssay.
Activity calls are given as the source filed them.

How the values were obtained:
[1] = binders of probe aFSTL3 on microarray, primary screen, stem cell growth factor project, biochemical, small-molecule microarray, fluorescence 635/667 (AID 1064); details: higher = more signal;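 note: measures binding of the biotinylated anti-FSTL3 antibody to printed compounds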
[2] = binders from COS7 lysate, DM2A8 probe, primary screen, torsin A project, cell lysate, small-molecule microarray, fluorescence 635/667 (AID 1065); details: higher = more signal, COS7 lysate expressing mutant human TOR1A
[3] = binders of probe aFGF2 on microarray, primary screen, stem cell growth factor project, biochemical, small-molecule microarray, fluorescence 635/667 (AID 1067); details: higher = more signal;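 note: measures binding of biotinylated aFGF2 protein to printed compounds on slides; z-score merges feature fluorescence and signal-to-noise across triplicate slides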
[4] = binders of probe aFGF10 on microarray, primary screen, stem cell growth factor project, biochemical, small-molecule microarray, fluorescence 635/667 (AID 1071); details: higher = more signal;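 note: score merges 667 nm spot intensity and signal to noise from triplicate slides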
[5] = molecular target: Neurogenic locus notch homolog protein 2 (Homo sapiens) (UniProt Q04721); assay: Notch2 binders on small-molecule microarrays, primary screen, biochemical, small-molecule microarray, 635 nm fluorescence, stem cell growth factors (AID 1073); details: Notch2 binding, higher = more signal
[6] = molecular target: Pro-neuregulin-1, membrane-bound isoform (Homo sapiens) (UniProt Q02297); assay: NRG1 binders on small-molecule microarrays, primary screen, psychiatric disease protein project, biochemical, small-molecule microarray, fluorescence 635/667 (AID 1075); details: NRG1 binding, 635 nm fluorescence, higher = more signal;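 note: score combines 667 nm spot fluorescence with signal to noise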
[7] = system: Neuregulin-1 EGF-like domain; assay: binders of neuregulin-1 EGF-like domain, primary screen, biochemical, small-molecule microarray, 635 nm fluorescence (AID 1081); details: small-molecule microarray binding, higher = more signal;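 note: binding of the protein to compounds printed on small-molecule microarray slides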
[8] = FRG1 promoter luciferase signal modulators, primary screen, FRG1 inhibition for FSHD, cell-based, C2C12 myotubes, firefly/Renilla luciferase, luminescence (AID 1084); details: higher = more signal, called active from +8 up or from −8 down
[9] = binders of probe aFST on microarray, primary screen, stem cell growth factor project, biochemical, small-molecule microarray, fluorescence 635/667 (AID 1086); details: higher = more signal;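 note: score merges 667 nm fluorescence with signal-to-noise of each printed compound spot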
[10] = binders of probe aHhip on microarray, primary screen, stem cell growth factor project, biochemical, small-molecule microarray, fluorescence 635/667 (AID 1087); details: higher = more signal;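 note: score merges spot fluorescence at 667nm with spot signal to noise ratio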
[11] = system: PRMT1 (protein arginine N-methyltransferase 1); assay: PRMT1 binders on small-molecule microarrays, primary screen, biochemical, small-molecule microarray, 635 nm fluorescence (AID 1088); details: small-molecule microarray binding, higher = more signal;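 note: binding of Prmt1 protein to compounds spotted on small-molecule microarray slides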
[12] = yeast growth modulation, basal conditions, primary screen, YJM789 clinical isolate, OD600, 24 h (AID 1089);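 note: growth of clinical yeast isolate S. cerevisiae YJM 789 seeded 1000 cells per well; test concentration not given here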; details: S. cerevisiae YJM789 growth, higher = more signal, called active from +8 up or from −8 down
[13] = fission yeast growth modulation, primary screen, strain 972, OD600, 24 h, no modulator (AID 1090);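 note: basal condition with compound alone and no growth modifier present; test concentration not given here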; details: S. pombe 972 growth, higher = more signal, called active from +8 up or from −8 down
[14] = S. cerevisiae growth modulation with rapamycin, primary screen, strain BY4716, OD600, 96 h (AID 1091); details: higher = more signal, called active from +8 up or from −8 down; note: test concentration not given here
[15] = molecular target: Torsin-1A-interacting protein 2 (Homo sapiens) (UniProt Q8NFQ8); assay: LULL1 binders on small-molecule microarray, primary screen, cell lysate, human LULL1 lysate, 635/667 nm fluorescence (AID 1092); details: hLULL1 lysate binding, 635 nm fluorescence, higher = more signal;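 note: probe is lysate of COS7 cells overexpressing human LULL1; score merges per-feature 667 nm fluorescence with signal-to-noise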
[16] = E. coli growth modulation, two-sided OD650, primary screen, E. coli filamentation project, strain DRC41, 24 h (AID 1093); details: OD650, 24 h, higher = more signal, called active from +8 up or from −8 down;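 note: MC1000 strain lacking acrAB efflux and sulA so SOS filamentation is blocked; test concentration not given here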
[17] = small-molecule microarray binders of probe aLefty2, primary screen, biochemical, biotinylated probe, 635/667 nm fluorescence (AID 1094); details: higher = more signal;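 note: score merges spot fluorescence near 667 nm with spot signal-to-noise ratio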
[18] = system: Noggin (protein binding on small-molecule microarray); assay: Noggin binders on small-molecule microarray, primary screen, biochemical, 635/667 nm fluorescence (AID 1095); details: 635 nm fluorescence, higher = more signal;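 note: score merges 667 nm feature fluorescence with signal to noise over triplicate slides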
[19] = molecular target: Neurogenic locus notch homolog protein 3 (Homo sapiens) (UniProt Q9UM47); assay: NOTCH3 binders on small-molecule microarray, primary screen, biochemical, 635/667 nm fluorescence (AID 1096); details: NOTCH3 binding, 635 nm fluorescence, higher = more signal
[20] = small-molecule microarray binders of probe aEGFR, primary screen, biochemical, biotinylated probe, 635/667 nm fluorescence (AID 1097); details: higher = more signal;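 note: probe is a biotinylated anti-EGFR antibody binding compounds printed on slides; score combines fluorescence near 667 nm and signal to noise of each spot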

Neurogenic locus notch homolog protein 3 (Homo sapiens), sequence (Q9UM47 whole entry, looked up): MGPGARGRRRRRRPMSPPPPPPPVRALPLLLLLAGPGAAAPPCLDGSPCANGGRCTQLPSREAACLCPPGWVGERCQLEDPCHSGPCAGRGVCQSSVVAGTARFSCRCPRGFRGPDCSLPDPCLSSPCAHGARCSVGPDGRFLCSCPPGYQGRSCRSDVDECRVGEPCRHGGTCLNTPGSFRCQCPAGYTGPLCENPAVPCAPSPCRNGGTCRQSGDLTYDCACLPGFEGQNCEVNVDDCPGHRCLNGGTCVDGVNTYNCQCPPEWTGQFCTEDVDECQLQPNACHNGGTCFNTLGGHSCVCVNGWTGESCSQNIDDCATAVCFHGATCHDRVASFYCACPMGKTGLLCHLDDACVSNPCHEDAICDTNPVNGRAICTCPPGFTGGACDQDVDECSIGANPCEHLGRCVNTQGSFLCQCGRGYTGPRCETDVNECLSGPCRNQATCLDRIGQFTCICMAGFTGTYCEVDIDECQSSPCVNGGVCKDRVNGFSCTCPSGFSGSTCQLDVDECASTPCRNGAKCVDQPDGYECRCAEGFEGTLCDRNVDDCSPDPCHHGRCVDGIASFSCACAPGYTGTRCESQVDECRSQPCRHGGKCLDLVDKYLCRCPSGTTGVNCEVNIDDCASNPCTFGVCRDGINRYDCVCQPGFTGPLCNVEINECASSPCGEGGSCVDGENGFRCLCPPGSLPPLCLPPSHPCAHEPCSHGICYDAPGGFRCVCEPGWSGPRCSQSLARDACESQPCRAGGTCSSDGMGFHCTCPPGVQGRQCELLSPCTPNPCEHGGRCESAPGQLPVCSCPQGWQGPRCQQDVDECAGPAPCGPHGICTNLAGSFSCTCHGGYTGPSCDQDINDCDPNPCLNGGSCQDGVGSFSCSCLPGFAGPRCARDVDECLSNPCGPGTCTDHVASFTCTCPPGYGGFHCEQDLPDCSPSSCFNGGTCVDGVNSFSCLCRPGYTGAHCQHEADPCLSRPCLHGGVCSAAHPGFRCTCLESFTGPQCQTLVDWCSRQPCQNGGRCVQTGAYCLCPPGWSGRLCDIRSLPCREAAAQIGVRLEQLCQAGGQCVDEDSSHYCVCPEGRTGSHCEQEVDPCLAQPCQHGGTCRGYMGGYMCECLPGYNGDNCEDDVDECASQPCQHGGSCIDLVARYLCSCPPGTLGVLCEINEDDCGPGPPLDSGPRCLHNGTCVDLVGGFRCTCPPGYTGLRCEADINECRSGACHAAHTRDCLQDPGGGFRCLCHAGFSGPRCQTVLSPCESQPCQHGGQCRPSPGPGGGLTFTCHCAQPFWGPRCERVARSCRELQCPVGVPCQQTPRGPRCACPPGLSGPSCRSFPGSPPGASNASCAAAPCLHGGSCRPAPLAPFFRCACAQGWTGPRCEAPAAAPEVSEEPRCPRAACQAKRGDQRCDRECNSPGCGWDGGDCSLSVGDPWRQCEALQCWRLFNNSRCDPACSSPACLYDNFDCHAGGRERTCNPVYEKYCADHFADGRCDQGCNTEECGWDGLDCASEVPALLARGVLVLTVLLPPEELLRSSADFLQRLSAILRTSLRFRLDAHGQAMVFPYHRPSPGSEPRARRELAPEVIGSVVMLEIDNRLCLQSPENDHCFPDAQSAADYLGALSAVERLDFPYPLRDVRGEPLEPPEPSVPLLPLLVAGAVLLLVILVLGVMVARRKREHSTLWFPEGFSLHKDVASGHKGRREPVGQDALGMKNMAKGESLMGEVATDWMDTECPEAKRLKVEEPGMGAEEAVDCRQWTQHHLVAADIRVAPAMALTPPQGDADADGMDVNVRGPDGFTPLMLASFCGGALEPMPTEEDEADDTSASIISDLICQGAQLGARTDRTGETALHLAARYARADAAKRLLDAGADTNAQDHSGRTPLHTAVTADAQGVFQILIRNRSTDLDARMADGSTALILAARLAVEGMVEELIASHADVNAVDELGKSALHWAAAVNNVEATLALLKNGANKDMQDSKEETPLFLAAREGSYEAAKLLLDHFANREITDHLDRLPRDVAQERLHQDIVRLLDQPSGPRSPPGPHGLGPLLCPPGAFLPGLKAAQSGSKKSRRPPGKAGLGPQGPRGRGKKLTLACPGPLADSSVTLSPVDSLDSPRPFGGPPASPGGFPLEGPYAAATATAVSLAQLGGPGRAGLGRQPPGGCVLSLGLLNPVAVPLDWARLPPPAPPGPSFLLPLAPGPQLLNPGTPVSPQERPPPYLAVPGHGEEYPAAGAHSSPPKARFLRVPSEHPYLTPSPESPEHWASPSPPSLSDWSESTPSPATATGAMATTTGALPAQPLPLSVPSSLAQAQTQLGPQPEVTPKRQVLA
Neurogenic locus notch homolog protein 2 (Homo sapiens), sequence (Q04721 whole entry, looked up, canonical isoform): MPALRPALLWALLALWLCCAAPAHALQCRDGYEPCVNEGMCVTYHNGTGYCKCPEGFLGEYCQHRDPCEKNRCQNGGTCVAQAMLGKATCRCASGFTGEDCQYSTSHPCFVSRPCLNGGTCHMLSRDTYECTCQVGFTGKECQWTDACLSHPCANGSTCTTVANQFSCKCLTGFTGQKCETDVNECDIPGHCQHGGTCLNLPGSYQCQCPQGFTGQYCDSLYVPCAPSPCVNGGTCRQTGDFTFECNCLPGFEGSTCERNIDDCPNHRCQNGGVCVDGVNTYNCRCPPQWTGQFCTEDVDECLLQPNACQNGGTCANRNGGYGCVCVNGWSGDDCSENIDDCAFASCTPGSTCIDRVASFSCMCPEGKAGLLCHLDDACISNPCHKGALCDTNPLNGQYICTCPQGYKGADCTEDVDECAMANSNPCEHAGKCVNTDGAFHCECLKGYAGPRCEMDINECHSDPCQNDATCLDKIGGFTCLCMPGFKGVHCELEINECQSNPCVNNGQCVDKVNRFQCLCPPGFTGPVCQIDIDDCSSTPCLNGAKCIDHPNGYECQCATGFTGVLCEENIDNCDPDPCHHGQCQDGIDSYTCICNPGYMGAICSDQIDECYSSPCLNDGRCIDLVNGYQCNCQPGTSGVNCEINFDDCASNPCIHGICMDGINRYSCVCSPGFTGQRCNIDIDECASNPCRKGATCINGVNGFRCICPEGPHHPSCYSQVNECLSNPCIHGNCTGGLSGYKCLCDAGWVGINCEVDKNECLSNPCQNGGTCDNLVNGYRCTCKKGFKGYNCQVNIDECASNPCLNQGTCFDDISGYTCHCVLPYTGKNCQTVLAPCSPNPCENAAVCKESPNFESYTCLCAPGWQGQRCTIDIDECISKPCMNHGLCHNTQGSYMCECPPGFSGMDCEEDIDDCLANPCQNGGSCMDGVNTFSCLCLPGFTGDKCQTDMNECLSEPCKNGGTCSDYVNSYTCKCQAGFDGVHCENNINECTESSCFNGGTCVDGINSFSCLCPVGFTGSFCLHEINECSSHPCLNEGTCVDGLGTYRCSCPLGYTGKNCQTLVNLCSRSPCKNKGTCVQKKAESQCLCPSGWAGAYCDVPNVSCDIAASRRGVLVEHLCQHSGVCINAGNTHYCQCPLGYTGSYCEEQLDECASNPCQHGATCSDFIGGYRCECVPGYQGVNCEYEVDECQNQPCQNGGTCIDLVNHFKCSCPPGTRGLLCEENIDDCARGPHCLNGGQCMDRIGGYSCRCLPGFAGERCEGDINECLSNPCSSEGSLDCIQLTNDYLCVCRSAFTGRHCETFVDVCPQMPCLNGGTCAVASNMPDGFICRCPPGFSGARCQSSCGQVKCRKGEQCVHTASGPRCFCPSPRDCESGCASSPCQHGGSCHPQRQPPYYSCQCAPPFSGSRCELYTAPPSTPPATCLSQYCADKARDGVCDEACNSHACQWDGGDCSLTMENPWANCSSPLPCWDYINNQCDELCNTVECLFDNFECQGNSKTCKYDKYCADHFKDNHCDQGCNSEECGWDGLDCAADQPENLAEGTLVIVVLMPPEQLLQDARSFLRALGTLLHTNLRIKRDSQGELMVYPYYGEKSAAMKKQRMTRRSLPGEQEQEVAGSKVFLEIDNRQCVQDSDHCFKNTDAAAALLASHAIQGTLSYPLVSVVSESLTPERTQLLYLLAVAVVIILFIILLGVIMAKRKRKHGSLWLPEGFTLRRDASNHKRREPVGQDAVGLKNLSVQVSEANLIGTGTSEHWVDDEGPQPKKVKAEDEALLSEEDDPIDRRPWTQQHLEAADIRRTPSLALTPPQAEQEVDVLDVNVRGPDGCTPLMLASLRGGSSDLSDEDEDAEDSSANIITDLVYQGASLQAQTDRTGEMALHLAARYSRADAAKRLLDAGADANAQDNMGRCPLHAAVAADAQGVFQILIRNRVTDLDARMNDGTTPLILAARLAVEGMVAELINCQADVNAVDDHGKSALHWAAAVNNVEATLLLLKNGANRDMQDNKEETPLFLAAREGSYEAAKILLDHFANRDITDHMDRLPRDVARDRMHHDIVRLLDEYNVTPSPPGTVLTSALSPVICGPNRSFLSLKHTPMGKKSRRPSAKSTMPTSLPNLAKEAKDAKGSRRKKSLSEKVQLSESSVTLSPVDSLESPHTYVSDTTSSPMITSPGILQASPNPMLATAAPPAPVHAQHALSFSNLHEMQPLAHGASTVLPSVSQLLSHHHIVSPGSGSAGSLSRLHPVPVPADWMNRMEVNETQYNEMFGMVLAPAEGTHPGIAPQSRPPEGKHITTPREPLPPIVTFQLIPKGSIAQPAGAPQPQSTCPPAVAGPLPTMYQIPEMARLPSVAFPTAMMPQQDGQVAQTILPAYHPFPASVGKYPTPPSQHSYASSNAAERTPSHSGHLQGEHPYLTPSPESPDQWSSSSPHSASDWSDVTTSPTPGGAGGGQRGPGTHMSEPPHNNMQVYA

Row | SMILES | composite z-score [1] | composite z-score [2] | composite z-score [3] | composite z-score [4] | composite z-score [5] | composite z-score [6] | composite z-score [7] | z-score [8] | composite z-score [9] | composite z-score [10] | composite z-score [11] | z-score [12] | z-score [13] | z-score [14] | composite z-score [15] | z-score [16] | composite z-score [17] | composite z-score [18] | composite z-score [19] | composite z-score [20]
1 | O=C1c2ccccc2C(=O)C2CC([C@H]3Oc4ccccc4S(=O)(=O)N4CCC[C@@H]34)=CCC12 (stereo not given in full) | -0.253 | -0.0672 | -0.176 | -0.159 | 0.193 | 0.583 | 0.449 | -1.71 (inactive) | -0.0883 | 0.21 | -0.739 | 0.151 (inactive) | -0.717 (inactive) | 0.388 (inactive) | -0.312 | 1.47 (inactive) | -0.116 | 0.162 | -0.42 | -0.124
2 | CCOC(=O)C1=CC[C@@H](c2ccccc2)N(S(=O)(=O)c2ccc(C)cc2)[C@H]1C=C(C)C | -0.259 | 0.644 | 0.119 | 0.831 | 1.46 | 0.944 | 0.957 | -2.39 (inactive) | 1.58 | -0.199 | 1.54 | 0.465 (inactive) | 2.76 (inactive) | 4 (inactive) | 3.22 | 0.322 (inactive) | 0.0704 | 0.793 | 1.06 | 0.101
3 | COC(=O)[C@@]1(Cc2ccccc2)[C@H]2c3cc(C(=O)N(C)C)n(Cc4ccccn4)c3C[C@H]2CN1C(=O)c1ccccc1 | 0.907 | 1.6 | 0.305 | 0.76 | 1.15 | 2.33 | 1.31 | 1.01 (inactive) | 1.27 | 0.0302 | 0.664 | 0.249 (inactive) | 0.87 (inactive) | 0.963 (inactive) | 3.68 | -0.537 (inactive) | 0.506 | -0.793 | 1.11 | 0.309
4 | COCCOC(=O)N1C(=O)[C@@]2(c3ccccc31)[C@H](c1ccc(OCCO)cc1)N1[C@H](c3ccccc3)[C@H](c3ccccc3)OC(=O)[C@H]1[C@@H]2C(=O)NC[C@H](O)c1ccccc1 | -0.115 | 0.537 | 0.0276 | 0.228 | 0.614 | 1.52 | 1.35 | -1.51 (inactive) | 0.576 | -0.0753 | 1.53 | 2.2 (inactive) | 0.892 (inactive) | 6.77 (inactive) | 3.09 | -0.0625 (inactive) | 0.187 | 1.19 | 1.04 | -0.0759
5 | COCC(=C=CC[C@@H](O)c1ccccc1OCCO)C[C@@H](O)c1ccccn1 | -0.304 | 0.663 | -0.0775 | 0.159 | 0.12 | 1.21 | 1.2 | -0.0964 (inactive) | -0.0376 | 0.0156 | 1.29 | -0.108 (inactive) | -1.4 (inactive) | -0.856 (inactive) | 2.97 | -0.224 (inactive) | -0.0825 | 0.416 | 0.88 | -0.0512
6 | O=C1O[C@H](c2ccccc2)[C@H](c2ccccc2)N2[C@H]1[C@@H](C(=O)NC[C@H](O)c1ccccc1)[C@]1(C(=O)Nc3ccccc31)[C@H]2c1ccccc1OCCO | 0.0095 | 0.142 | -0.0024 | 0.555 | 0.0225 | 0.851 | 1.2 | -1.13 (inactive) | -0.821 | -0.445 | 1.55 | 0.837 (inactive) | 0.468 (inactive) | 4.03 (inactive) | 2.92 | 2.05 (inactive) | -0.181 | 1.71 | 0.723 | -0.109
7 | O=c1c2ccc(Br)cc2nc(-c2ccccc2)n1Cc1cccc(O)c1 | 0.255 | 2.81 | -0.0774 | 0.556 | 0.701 | 1.81 | 1.12 | 4.59 (inactive) | 0.831 | -0.181 | 0.529 | -1.52 (inactive) | -2.91 (inactive) | -0.511 (inactive) | 1.86 | 1.38 (inactive) | -0.0614 | -0.0706 | 0.343 | -0.0721
8 | COC(=O)[C@]1(Cc2ccccc2CN=[N+]=[N-])N=C(c2ccc(OCCCO)cc2)O[C@@H]1c1ccccc1CN=[N+]=[N-] | 0.409 | -0.119 | -0.087 | 0.013 | -0.443 | 0.726 | 1.28 | -0.904 (inactive) | -0.117 | -0.0994 | 0.921 | -0.456 (inactive) | -1.09 (inactive) | 33.5 (active) | 2 | 2.08 (inactive) | 0.111 | 0.435 | -0.253 | -0.0828
9 | C=CCOC(=O)[C@H]1[C@@H]2C(=O)O[C@@H](c3ccccc3)[C@@H](c3ccccc3)N2[C@@H](c2ccc(OCCOC(=O)[C@H]3C[C@H]4C(=O)N[C@@H](CCCCN(C)C)C(=O)N4[C@H]3c3ccc(O)cc3)cc2)[C@]12C(=O)Nc1ccccc12 | 0.27 | 0.91 | -0.033 | 0.445 | 0.349 | -0.013 | 1.19 | 0.139 (inactive) | 0.86 | 0.0524 | 1.54 | -0.0535 (inactive) | -1.03 (inactive) | -0.713 (inactive) | 2.49 | -0.296 (inactive) | 0.155 | 1.83 | 1.06 | 0.0088
10 | [N-]=[N+]=Nc1ccccc1C[C@]1(C(=O)NCCN2CCOCC2)N=C(c2ccc(OCCCO)cc2)O[C@H]1c1ccccc1N=[N+]=[N-] | -0.195 | -0.354 | 0.125 | 0.763 | 1.64 | 1.59 | 1.33 | -0.344 (inactive) | 0.839 | 0.113 | 1.55 | -2.65 (inactive) | -4.92 (inactive) | -0.821 (inactive) | 3.37 | 0.683 (inactive) | 0.491 | 0.708 | 1.03 | 0.542
